# Screen size: about 290,000 compounds; about 27,000 (9.3%) were called active. Rule as the data show it: active = inhibition mostly above about 28% (no sharp cut-off); inactive = mostly below about 43%. What follows is part of a selection rich in actives, with near analogues and random picks from the rest.
# Assay: A qHTS for Small Molecule Inhibitors of Shiga Toxin; also: 0% is about no effect
# Conditions: Vero cells, Shiga toxin protein synthesis inhibition reporter; at 38.7 µM, hits give high values
row,SMILES,inhibition
1,O=C(NCc1ccccn1)[C@]1(C(F)(F)F)C[C@H](CCc2ccccc2)CCCO1,-3.98% (inactive)
2,CC(=O)Nc1cccc(/C(C)=N/NC(=O)c2ccccc2Cl)c1,22% (inactive)
3,COc1cc(C(=O)N2CCN(C3CCC(C)CC3)CC2)cc(OC)c1OC (stereo unspecified),-9.82% (inactive)
4,Cc1c(C(=O)N2CC(C)OC(C)C2)sc2nc(-c3ccccc3)cn12 (stereo unspecified),64.7% (active)
5,Cc1ccc(Cn2nnc3c(=O)[nH]c(C4CCN(S(=O)(=O)/C=C/c5ccccc5)CC4)nc32)cc1,-13.7% (inactive)
6,COc1cc(C(=O)N/C(=C\c2cn(C)c3ccccc23)C(=O)N2CCOCC2)cc(OC)c1OC,-2.55% (inactive)
7,O=C(Nc1ccn(Cc2ccccc2F)n1)c1ccc(COc2ccc(Cl)cc2Cl)o1,21.8% (inactive)
8,CCNC(=S)NNC(=O)c1ccc2ncccc2c1,38% (inactive)
9,CCOC(=O)C(Cc1ccc(N)cc1)N1C(=O)c2ccccc2C1=O (stereo unspecified),7.65% (inactive)
10,COc1ccc(CCOC(=O)CNC(=O)c2ccc(Cl)cc2Cl)cc1,7.31% (inactive)
11,COc1ccc2c(Cl)c(C(=O)NCc3ccco3)sc2c1,93.2% (active)
12,CCn1c(CSc2nc(C)cc(C)n2)nnc1SCC(N)=O,-9.49% (inactive)
13,O=C(C1CC(=O)N(c2ccc(Br)cc2)C1)N1CCCC1 (stereo unspecified),-22.5% (inactive)
14,COc1ccc(S(=O)(=O)N2CCC(C(=O)NCCC(=O)NCc3cccc(OC)c3)CC2)cc1,-13% (inactive)
15,Cc1cc(C)nc(Nc2n[nH]c(-c3ccccc3N)n2)n1,55% (active)
16,COc1ccc(Cc2n[nH]c(=S)n2NC(=O)Nc2ccc(C)cc2)cc1,63.4% (active)
17,Cc1nc2c(c(=O)n1Cc1ccco1)c1nc3ccccc3nc1n2Cc1ccccc1,-14% (inactive)
18,COC(=O)c1ccc(CNC(=O)c2ccc3oc(C(C)C)nc3c2)cc1,71.8% (active)
19,O=S(=O)(c1ccc2c(c1)OCCCO2)N1CCN(S(=O)(=O)c2c(F)cccc2F)CC1,-5.98% (inactive)
20,CCOC(=O)c1c(C)nc(-c2ccccc2)nc1NC(=O)C(C)C,38.3% (active)
21,O=C(NC1CCCCCCC1)c1cccs1,88.4% (active)
22,Cc1ccc(NS(=O)(=O)c2ccc(-c3coc(C)n3)cc2)c(C)c1,-3.55% (inactive)

row,SMILES,inhibition
1,O=C(Nc1nnc(-c2ccc(Cl)cc2)o1)c1ccccc1Br,16.2% (inactive)
2,Cc1ccc(-c2noc(CN3CCN(Cc4ccccc4)CC3)n2)cc1,41.3% (inactive)
3,N#CC1(NC(=O)COC(=O)CCN=C2NS(=O)(=O)c3ccccc32)CCCCC1,12.6% (inactive)
4,CN(Cc1ccccc1)C(=O)CSc1nc2ccccc2[nH]1,70.2% (active)
5,CC(C)C(=O)Nc1c2c(nn1-c1ccccc1)CSC2,-0.685% (inactive)
6,Cc1ccc(S(=O)(=O)c2nnn3c2nc(N2CCN(c4ccccn4)CC2)c2ccccc23)cc1,-12% (inactive)
7,Cn1c(=NC(=O)c2ccco2)sc2cccc(F)c21,102% (active)
8,CC1CCCC(C)N1C(=O)CSc1nnnn1C1CCCC1 (stereo unspecified),53.7% (active)
9,CCCS(=O)(=O)N1CCN=C1SCc1cccc(F)c1,-4.79% (inactive)
10,Cc1nonc1NC(=O)c1oc2ccccc2c1C,85.7% (active)
11,CS(=O)(=O)c1ccc2nc(NC(=O)c3ccc(Cl)nc3)sc2c1,70.7% (active)
12,O=C(NC1=NCCS1)[C@H](Cc1ccccc1)N1C(=O)c2ccccc2C1=O,-5.83% (inactive)
13,Cc1cccc(NC(=O)C2CCCN(C(=O)NCc3ccccc3)C2)c1C (stereo unspecified),14.7% (inactive)
14,COc1c(O)c2c(=O)cc(OC)c3c4c(OC)cc(=O)c5c(O)c(OC)c6c(c(c1C[C@@](C)(O)[C@H]6C(C)=O)c23)c54,10.8% (inactive)
15,Cc1ccc(N=Nc2c(C)[nH]n(-c3ccccc3)c2=O)cc1,25.5% (inactive)
16,O=C(CN1CCN(S(=O)(=O)c2cc(Cl)ccc2Cl)CC1)c1ccc(O)c(O)c1,-3.28% (inactive)
17,COc1cccc(C(=O)Nc2nnc(S(=O)(=O)N(C)c3ccccc3)s2)c1,3.08% (inactive)
18,O=C(NNC(=O)C(O)c1ccccc1)NC1CCCCC1 (stereo unspecified),-13.5% (inactive)
19,COc1ccc(-n2nc(C(=O)NCC(=O)N3CCC(C(N)=O)CC3)c3ccccc3c2=O)cc1OC,-12.3% (inactive)
20,CCOc1ccc2[nH]c(=O)c(CN(CCCO)S(=O)(=O)c3ccc(F)cc3)cc2c1,-6.85% (inactive)
21,CC(C)(C)c1csc(NC2=NS(=O)(=O)c3ccccc32)n1,97.3% (active)
22,CCCNC(=O)c1cnc(-c2ccccc2)nc1-c1ccccc1,-8.32% (inactive)

row,SMILES,inhibition
1,COc1cccc(OCCCN2CCCCCC2)c1,11.6% (inactive)
2,COCn1c(C(O)c2ccccc2)cc2ccccc21 (stereo unspecified),-6.57% (inactive)
3,NS(=O)(=O)c1cccc(NC(=O)CC23CC4CC(CC(Br)(C4)C2)C3)c1,-9.01% (inactive)
4,O=C(O)c1ccccc1-c1ccccc1C(=O)NCc1cccnc1,-3.52% (inactive)
5,Cc1ccnc(N2C(=O)c3ccc([N+](=O)[O-])cc3C2=O)c1,2.61% (inactive)
6,COc1cccc(CNS(=O)(=O)c2ccc3c(c2)N(C(C)=O)CCS3)c1,-13.7% (inactive)
7,COc1ccc(-c2nc3c(c(SCC(=O)Nc4ccc(C(=O)O)cc4)n2)Cc2ccccc2O3)cc1,18.2% (inactive)
8,Cc1nc(N)nc(SCc2ccc([N+](=O)[O-])cc2)c1N,-4.97% (inactive)
9,CC(C)(C)Nc1nc(-c2ccccn2)nc2ccccc12,-14.9% (inactive)
10,CN(C)/C=C(/C(=O)c1ccc(F)cc1)S(=O)(=O)c1ccc(F)cc1,58.3% (inactive)
11,Cc1cccc(NC(=S)Nc2ccc3cn[nH]c3c2)c1,-14.2% (inactive)
12,COc1cc(SC)ccc1C(=O)Nc1nc(C)cs1,-19.5% (inactive)
13,Cc1ccsc1/C=N/Nc1ccc(Cl)nn1,17.1% (inactive)
14,CCCNC(=O)c1c(N)n(-c2ccc(S(N)(=O)=O)cc2)c2nc3ccccc3nc12,-14.1% (inactive)
15,CCCCNC(=O)Nc1c(C)cc(SC#N)cc1C,12.6% (inactive)
16,CC(C)(C)c1ccc(C(=O)NNC(=O)Cc2ccccc2)cc1,76.6% (active)
17,CN1CCN(Cc2c(C(=O)N3CCc4ccccc4C3)nc3ccc(Cl)cn23)CC1,-6.16% (inactive)
18,Cc1ccc(SCCSc2ncccn2)cc1,38.6% (active)
19,C/C(=N\NC(=O)CNc1cccc2ccccc12)c1ccc(Br)s1,-8.07% (inactive)
20,Cc1cc(C)c2nc(N(CCN(C)C)C(=O)/C=C/c3cccs3)sc2c1,2.24% (inactive)
21,CSc1cccc(NC(=O)CN2C(=O)COc3ccc(S(=O)(=O)N4CCOCC4)cc32)c1,10.9% (inactive)
22,Cc1nc([N+](=O)[O-])cn1CC(=O)Nc1ccc2c(c1)OCO2,-7.53% (inactive)

# Source: PubChem BioAssay AID2315 (National Center for Advancing Translational Sciences (NCATS), 2010)
